The record followed here is the supplement of paper PMC10127200.

Structures can show the parent of a compound that is named as a salt.

The subject of the experiment is A549. In words: Euclidean distance of Cell Painting phenotypic profile (signed KS, 77 features) to DMSO centroid (dimensionless distance); higher = stronger phenotypic change vs DMSO (phenoactivity). To be noted: 48 h; 5 or 10 uM (library dependent). In a few lines: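 Five cancer lines and a healthy fibroblast line received library compounds at 10 or 5 uM (library-dependent, 0.1% DMSO final) for 48 h. Stained cells were imaged confocally at 20X (9 fields/well). Harmony extracted 77 features, each scored as a signed Kolmogorov-Smirnov statistic against same-plate vehicle wells. Profiles were plate-position corrected, correlation-weighted and replicate-averaged at the top dose. Phenoactivity is the Euclidean distance from each profile to the median vehicle profile.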
As for `C=C1[C@@H](C)[C@H]2[C@H](Cc3ccccc3)NC(=O)[C@]23[C@H](OC(C)=O)/C=C/[C@@](C)(O)C(=O)[C@@H](C)C/C=C/[C@H]3[C@@H]1O` [Cytochalasin D], the Euclidean distance is 3.63. As for `CCC12C=CCN3CC[C@@]4(c5ccc(OC)cc5N(C)[C@H]4[C@@](O)(C(=O)OC)[C@@H]1OC(C)=O)[C@@H]32` (some centres undefined) [Vindoline], the figure is 0.491; as for `NCC(O)c1ccc(O)cc1` (centres undefined) [(+.-)-Octopamine HCl], 0.639. The compound `COC(=O)[C@@H](N)CCCNC(=N)N[N+](=O)[O-]` came in with an Euclidean distance of 1.3. For `CC[C@@]1(O)C[C@H](O[C@H]2C[C@H](N(C)C)[C@H](O)[C@H](C)O2)c2c(cc3c(c2O)C(=O)c2c(O)cccc2C3=O)[C@H]1C(=O)OC` [Aclacinomycin], the Euclidean distance was found to be 3.27. As for `CCC(COC(=O)c1cc(OC)c(OC)c(OC)c1)(c1ccccc1)N(C)C` (centres undefined) [Trimebutine], the figure is 0.4. Under `CC(C)OC(=O)[C@H](C)N[P@](=O)(CO[C@H](C)Cn1cnc2c(N)ncnc21)Oc1ccccc1` [Tenofovir Alafenamide (GS-7340)] stands 1.16; under `Cl[TeH]1(Cl)(Cl)OCCO1.N`, 1.83; under `N.N.[Cl][Pt][Cl]` [Cisplatin], 1.39. In turn, `CC(=O)O[C@H]1C[C@@H]2CC[C@@H]3[C@H](CC[C@@]4(C)[C@H]3C[C@H]([N+]3(C)CCCCC3)[C@@H]4OC(C)=O)[C@@]2(C)C[C@@H]1[N+]1(C)CCCCC1` [Pancuronium dibromide] registered an Euclidean distance of 0.916. As for `CC[N+](C)(CC)CCOC(=O)C(O)(c1ccccc1)c1ccccc1` [Methylbenactyzine Bromide], the figure is 0.883; as for `COc1ccc2[nH]cc(CCN)c2c1` [5-Methoxytryptamine], 0.912. As for `O=C(C[S+]([O-])C(c1ccccc1)c1ccccc1)NO` (centres undefined) [Adrafinil], the figure is 0.729; as for `CC(C)(C)c1cc(C=C(C#N)C#N)cc(Br)c1O`, 1.74; as for `CC(C)(O)C(Cl)(Cl)Cl` [Chlorobutanol], 1.04.

The compound `CCOC(=O)c1cncn1[C@H](C)c1ccccc1` [Etomidate] had an Euclidean distance of 1.77. Regarding `CC1(C)C(C=C(Cl)Cl)C1C(=O)OCc1cccc(Oc2ccccc2)c1` (centres undefined) [Permethrin], the Euclidean distance amounted to 0.946. Consider `CC[C@H](C)[C@@H]([C@@H](CC(=O)N1CCC[C@H]1[C@H](OC)[C@@H](C)C(=O)N[C@H](C)[C@@H](O)c1ccccc1)OC)N(C)C(=O)[C@@H](NC(=O)[C@@H](NC)C(C)C)C(C)C` [Monomethyl auristatin E (MMAE)], for which the Euclidean distance came out at 2.69.

`O=c1[nH]c2ccccc2n1CCCN1CCC(n2c(=O)[nH]c3cc(Cl)ccc32)CC1` [Domperidone]: the Euclidean distance worked out at 1.18. Take `Fc1cc(F)c2c(c1)[C@H]1C=CC[C@H]1C(c1cccnc1)N2` (some centres undefined) [Golgicide A]: the Euclidean distance amounted to 0.432. As for `Nc1ccncc1` [4-Aminopyridine], the figure is 0.626; as for `C[C@@H]1[C@H](O)[C@@H](C)/C=C/C=C/CC/C=C/C=C/C=C/C=C/[C@H](O[C@H]2O[C@@H](C)[C@H](O)[C@@H](N)[C@H]2O)C[C@@H]2O[C@](O)(C[C@@H](O)[C@H](O)CC[C@@H](O)C[C@@H](O)C[C@@H](O)CC(=O)O[C@H]1C)C[C@H](O)[C@H]2C(=O)O` [Nystatin (Fungicidin)], 1.12. Under `CN1CCN(c2nc3ccccc3nc2Cl)CC1` stands 1.25. For the compound `CC(C)(C)[C@]1(O)CC2OC(=O)CC23C(=O)OC2OC(=O)[C@H](O)C231` (some centres undefined) [Bilobalide], the Euclidean distance is 1.09.
